TDP1 cell CPT – qHTS for Inhibitors of human tyrosyl-DNA phosphodiesterase 1 (TDP1): qHTS in cells in presence of CPT. chicken DT40 Tdp1-/-;hTDP1 cells + 20 nM CPT, ATP luminescence, 48 h. Potency, µM (doses to about 46.2 µM), without a hit: at the top dose activity change, negative = growth inhibition, usual class: inhibitors. 12% of 420,000 active; further: nearly all actives have a fitted effect of over 55% in size
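Cell growth measured by CellTiter-Glo luminescence after a minimum 48 h, 37 C compound exposure with 20 nM CPT in Tdp1-knockout DT40 cells stably expressing hTDP1, seeded 400/well; qHTS titration format.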
KB-3-1 tox – qHTS assay for MDR1-selective chemotherapeutics: Primary screen using the parental adenocarcinoma cell KB-3-1 | KB-3-1 viability, CellTiter-Glo ATP luminescence, 72 h | Potency, µM (titrated, usually from 46.1 µM), hits mostly cytotoxic | 1.4% of 400,000 active | AID 1347075, 2019; further: nearly all actives have a fitted effect of over 60% in size
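Cells are dispensed, compounds pinned in, plates held at 37 °C for 72 h, then CellTiter-Glo is added and luminescence read after 10 minutes. Cell line: parental KB-3-1 in phenol-red-free DMEM, 10% FBS.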
HT1080NT lethal – qHTS for induction of synthetic lethality in tumor cells producing 2HG: qHTS for the HT-1080-NT fibrosarcoma cell line. Potency, µM (series often up to 46.1 µM), for inactives: at the top dose activity, negative = less viability, actives largely listed as cytotoxic. HT-1080-NT fibrosarcoma viability, CellTiter-Glo ATP luminescence, 48 h. 1.6% of 360,000 active. AID 686970, 2013;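 further: NT is the 2HG producing partner of a matched IDH1 knockdown line; 0% = DMSO-treated cells and -100% = media-only wells without cells; nearly all actives have a fitted effect of over 55% in size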
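750 cells/well, RPMI + 5% FBS; 2 h settle, compound pin-transfer, 48 h at 37 degrees C. CellTiter-Glo 10 min RT, luminescence. Normalized to DMSO and media-only wells.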
TDP1 cell noCPT – qHTS for Inhibitors of human tyrosyl-DNA phosphodiesterase 1 (TDP1): qHTS in cells in absence of CPT; 15% of 420,000 active; Potency, µM (titrated, usually from 46.2 µM), inactives show at the highest dose activity change, negative = growth inhibition, actives largely listed as inhibitors; DT40 Tdp1-/- hTDP1 cells, no CPT, ATP luminescence, 48 h; further: nearly all actives have a fitted effect of over 55% in size
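A cellular qHTS used chicken DT40 cells lacking endogenous Tdp1 but carrying stably transfected human TDP1. Compounds were applied without camptothecin, and cell growth kinetics were judged by ATP-dependent luminescence after ≥48 hr.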
KB-V1 cytotox – qHTS assay for MDR1-selective chemotherapeutics: Primary screen using the drug-selected MDR subline cells KB-V1; Potency, µM (titrated, usually from 46.1 µM), most hits filed as cytotoxic; KB-V1 MDR cells viability, CellTiter-Glo, 72 h; AID 1347076, 2019; 3.4% of 400,000 active; further: nearly all actives have a fitted effect of over 60% in size
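KB-V1 MDR subline cells in DMEM (phenol-red free, 10% FBS) exposed to compounds in qHTS concentration series for 72 h at 37 degrees C. Viability read by CellTiter-Glo luminescence; concentration-effect curves fitted after normalization and correction.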
HT1080 IDH1KD tx – qHTS for induction of synthetic lethality in tumor cells producing 2HG: qHTS for the HT-1080-IDH1KD cell line | Potency, µM (titrated, usually from 46.1 µM), for inactives: at the highest dose activity, negative = toxicity, most hits filed as cytotoxic | 2% of 360,000 active | HT-1080 IDH1 knockdown viability, ATP luminescence, 48 h;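 further: 0% = DMSO wells and -100% = cell-free medium wells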
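Assay cells: HT-1080 with IDH1 knockdown, 750 per well, RPMI/5% FBS. Exposure: 48 h at 37 °C following 2 h pre-incubation. Read: CellTiter-Glo luminescence; fitted concentration-response, curve class assigned.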
* hit, by the source's call. An excerpt weighted towards active compounds, which were near 19% of everything screened. The call rests on the fitted dose curve; in most records, active means well fitted curve in the direction sought with a large enough effect; inconclusive means small, poorly fitted or top-dose-only effect, or another doubt; inactive means no such curve, though single readings can be large; an effect the other way counts as inactive or inconclusive. Unless noted, on the % scale 0 is the no-effect control and ±100 the full control effect; potency means the concentration at half of the fitted maximal effect.

Screening CC(=O)SC1CC2=CC(=O)CCC2(C)C2CCC3(C)C(CCC34CCC(=O)O4)C12 (stereo not given) returned TDP1 cell CPT inconclusive, KB-3-1 tox inactive, HT1080NT lethal 3%, TDP1 cell noCPT inconclusive, KB-V1 cytotox inactive and HT1080 IDH1KD tx -23%.
For Cc1cc([N+](=O)[O-])nn1CC(=O)Nc1sc2c(c1C(N)=O)CCCC2 the results were TDP1 cell CPT 7%, KB-3-1 tox inactive, HT1080NT lethal -8%, TDP1 cell noCPT 2%, KB-V1 cytotox inconclusive and HT1080 IDH1KD tx -12%.
For c1ccc(CNc2nc(-c3ccc4c(c3)OCO4)nc3ccccc23)cc1 the results were TDP1 cell CPT -3% and TDP1 cell noCPT inconclusive.
Screening COc1ccc(S(=O)(=O)N2CCC(C(=O)NCc3ccccn3)CC2)cc1C returned TDP1 cell CPT -18%, KB-3-1 tox inactive, HT1080NT lethal -1%, TDP1 cell noCPT -19%, KB-V1 cytotox inactive and HT1080 IDH1KD tx -1%.
COc1ccc(N2C(=O)CS/C2=N\C(=S)Nc2ccccc2)cc1 was read as TDP1 cell CPT 6.5µM*, KB-3-1 tox inactive, HT1080NT lethal inconclusive, TDP1 cell noCPT 5.8µM*, KB-V1 cytotox inconclusive and HT1080 IDH1KD tx -15%.
For CCN(CC)c1ccc(NC(=O)COc2ccccc2C#N)cc1S(=O)(=O)Nc1ccccc1OC the results were TDP1 cell CPT 2.6µM*, KB-3-1 tox inactive, HT1080NT lethal -17%, TDP1 cell noCPT 2.3µM*, KB-V1 cytotox inactive and HT1080 IDH1KD tx -13%.
Screening O=C(CCNS(=O)(=O)c1ccccc1F)OCc1ccccc1Cl returned TDP1 cell CPT -32%, KB-3-1 tox inconclusive, HT1080NT lethal 2%, TDP1 cell noCPT -19%, KB-V1 cytotox inactive and HT1080 IDH1KD tx -7%.
CCOc1cc(N2CCOCC2)c(OCC)cc1NC(=O)CN1CCc2ccccc2C1 was read as TDP1 cell CPT 23µM*, KB-3-1 tox inactive, HT1080NT lethal -1%, TDP1 cell noCPT 18µM*, KB-V1 cytotox inconclusive and HT1080 IDH1KD tx -3%.
Screening COc1ccc(NC(=O)c2ccc([N+](=O)[O-])o2)cc1 returned TDP1 cell CPT 16µM*, KB-3-1 tox 8.2µM*, HT1080NT lethal -4%, TDP1 cell noCPT 23µM*, KB-V1 cytotox inconclusive and HT1080 IDH1KD tx inconclusive.
`CCN1CCCC1CNC(=O)c1ccc(N2CCCC2=O)cc1` (stereo not given) gave TDP1 cell CPT 10%, KB-3-1 tox inactive, HT1080NT lethal -1%, TDP1 cell noCPT -1%, KB-V1 cytotox inactive and HT1080 IDH1KD tx -1%.
For CS(=O)(=O)N1CCN(C2C3CC4CC(C3)CC2C4)CC1 (stereo not given) the results were TDP1 cell CPT -13%, KB-3-1 tox inactive, HT1080NT lethal 11%, TDP1 cell noCPT -15%, KB-V1 cytotox inactive and HT1080 IDH1KD tx -5%.
`c1ccc(COc2ccc(CNCc3cccs3)cc2)cc1` gave TDP1 cell CPT inconclusive, KB-3-1 tox inactive, HT1080NT lethal inconclusive, TDP1 cell noCPT 13µM*, KB-V1 cytotox inconclusive and HT1080 IDH1KD tx inconclusive.
For O=C(/C(N=Nc1cccc(C(F)(F)F)c1)=C(/O)c1cccs1)C(F)(F)F the results were TDP1 cell CPT inconclusive, KB-3-1 tox inconclusive, HT1080NT lethal inconclusive, TDP1 cell noCPT 21µM*, KB-V1 cytotox inconclusive and HT1080 IDH1KD tx 21µM*.
CCCCN(C)CCCNC(=O)Cn1ncc2c3ccccc3n(Cc3cccc(Cl)c3)c2c1=O was read as TDP1 cell CPT inconclusive, KB-3-1 tox inactive, TDP1 cell noCPT inconclusive and KB-V1 cytotox inactive.
For OCC[C@@H]1C[C@H](O)[C@@H](O)[C@]2(OCCc3cc(Cl)ccc32)O1 the results were TDP1 cell CPT -14%, KB-3-1 tox inactive, HT1080NT lethal -1%, TDP1 cell noCPT 1%, KB-V1 cytotox inconclusive and HT1080 IDH1KD tx 23%.
`Cc1cc(C)nc(-n2nc(C)c3c2NC(=O)CC3c2cc(F)ccc2F)n1` (stereo not given) gave TDP1 cell CPT inconclusive, KB-3-1 tox inactive, TDP1 cell noCPT 23µM* and KB-V1 cytotox inactive.
O=C(/C=C/c1c(F)cccc1Cl)c1ccc(F)cc1 was read as TDP1 cell CPT 21µM*, KB-3-1 tox inactive, HT1080NT lethal inconclusive, TDP1 cell noCPT 26µM*, KB-V1 cytotox inactive and HT1080 IDH1KD tx inconclusive.
`COC(=O)C(C(=O)OC)c1ccccc1NS(=O)(=O)c1ccc(C)cc1` gave TDP1 cell CPT -6%, KB-3-1 tox inactive, HT1080NT lethal inconclusive, TDP1 cell noCPT 20%, KB-V1 cytotox inactive and HT1080 IDH1KD tx -14%.
For Cc1ccccc1S(=O)(=O)Cc1ccc(C(=O)NC2CCCCC2)o1 the results were TDP1 cell CPT 21µM*, KB-3-1 tox inconclusive, HT1080NT lethal 9%, TDP1 cell noCPT inconclusive, KB-V1 cytotox inactive and HT1080 IDH1KD tx 6%.
`Cc1ccc(N(CC(=O)N2CC(=O)Nc3ccccc32)S(=O)(=O)c2ccc3c(c2)OCCO3)cc1` gave TDP1 cell CPT -18%, KB-3-1 tox inactive, HT1080NT lethal -22%, TDP1 cell noCPT -25%, KB-V1 cytotox inconclusive and HT1080 IDH1KD tx 0%.
For COc1cccc(CN(C)C(=O)c2cc(-c3ccc(OC)c(OC)c3)nc3ccccc23)c1 the results were TDP1 cell CPT 15µM*, HT1080NT lethal -10%, TDP1 cell noCPT inconclusive and HT1080 IDH1KD tx -16%.
For COc1ccc(NC(=O)CSc2nc3c(c(=O)[nH]2)CN(Cc2ccccc2)CC3)cc1Cl the results were TDP1 cell CPT inconclusive, KB-3-1 tox inactive, TDP1 cell noCPT inconclusive and KB-V1 cytotox inconclusive.
For CCOC(=O)c1c(NC(=O)CN2CCN(c3ccc(Cl)cc3)CC2)sc(C)c1C the results were TDP1 cell CPT inconclusive, KB-3-1 tox inactive, HT1080NT lethal 0%, TDP1 cell noCPT inconclusive, KB-V1 cytotox inactive and HT1080 IDH1KD tx 28%.
Screening CCCCN(Cc1cc2cc(OC)ccc2[nH]c1=O)S(=O)(=O)c1ccc(C)cc1 returned TDP1 cell CPT 10µM*, KB-3-1 tox inconclusive, HT1080NT lethal inconclusive, TDP1 cell noCPT 7.3µM*, KB-V1 cytotox inactive and HT1080 IDH1KD tx -28%.
